# Results filed as inconclusive are left out. Where a call stands in place of a potency, no number is given. Unmarked numbers belong to inactive results. The source made the active and inactive calls. Unless noted, calls come from the whole dose curve; as a rule, active = well fitted curve in the direction sought with a large enough effect; inconclusive = small, poorly fitted or top-dose-only effect, or another doubt; inactive = no such curve, though single readings can be large; an effect the other way counts as inactive or inconclusive.
# Columns and labels:
# [1] = qHTS for Inhibitors of Plasmodium falciparum (DD2) proliferation (AID 504314);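 note: parasite DNA measured by SYBR Green fluorescence after red cell lysis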
# In short: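 Parasite proliferation measured as SYBR Green signal from Plasmodium DNA, mature erythrocytes lacking DNA. 72 h incubation, 37C; activity scaled between vehicle and 0.29 uM artemisinin, with correction from vehicle-only plates.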
# [2] = qHTS for Inhibitors of Plasmodium falciparum (GB4) proliferation (AID 504315); note: nearly all actives have a fitted effect of over 50% in size
# In short: (§1)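 Parasite growth measured as SYBR Green DNA fluorescence (ex 485, em 535 nm) after overnight lysis following 72 h culture at 37 °C, 0.3% parasitemia, 2.5% hematocrit. Values normalized against DMSO and 0.29 uM artemisinin controls, with plate-stack correction.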
# [3] = qHTS for Inhibitors of Plasmodium falciparum (HB3) proliferation (AID 504318); note: nearly all actives have a fitted effect of over 60% in size
# In short: as §1
# [4] = qHTS for Inhibitors of Plasmodium falciparum (CP250) proliferation (AID 504320)
# In short: as §1
# [5] = molecular target: Atrial natriuretic peptide receptor 1 (Homo sapiens) (UniProt P16066); experiment: Natriuretic polypeptide receptor (hNpr1) antagonism - Pilot CMLD screen (AID 1347052; calls by dose curve;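 note: cGMP level read as GloSensor luciferase luminescence after agonist stimulation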; note: potency is the fitted concentration of half-maximal effect)
# Atrial natriuretic peptide receptor 1 (Homo sapiens), sequence (P16066 whole entry, looked up): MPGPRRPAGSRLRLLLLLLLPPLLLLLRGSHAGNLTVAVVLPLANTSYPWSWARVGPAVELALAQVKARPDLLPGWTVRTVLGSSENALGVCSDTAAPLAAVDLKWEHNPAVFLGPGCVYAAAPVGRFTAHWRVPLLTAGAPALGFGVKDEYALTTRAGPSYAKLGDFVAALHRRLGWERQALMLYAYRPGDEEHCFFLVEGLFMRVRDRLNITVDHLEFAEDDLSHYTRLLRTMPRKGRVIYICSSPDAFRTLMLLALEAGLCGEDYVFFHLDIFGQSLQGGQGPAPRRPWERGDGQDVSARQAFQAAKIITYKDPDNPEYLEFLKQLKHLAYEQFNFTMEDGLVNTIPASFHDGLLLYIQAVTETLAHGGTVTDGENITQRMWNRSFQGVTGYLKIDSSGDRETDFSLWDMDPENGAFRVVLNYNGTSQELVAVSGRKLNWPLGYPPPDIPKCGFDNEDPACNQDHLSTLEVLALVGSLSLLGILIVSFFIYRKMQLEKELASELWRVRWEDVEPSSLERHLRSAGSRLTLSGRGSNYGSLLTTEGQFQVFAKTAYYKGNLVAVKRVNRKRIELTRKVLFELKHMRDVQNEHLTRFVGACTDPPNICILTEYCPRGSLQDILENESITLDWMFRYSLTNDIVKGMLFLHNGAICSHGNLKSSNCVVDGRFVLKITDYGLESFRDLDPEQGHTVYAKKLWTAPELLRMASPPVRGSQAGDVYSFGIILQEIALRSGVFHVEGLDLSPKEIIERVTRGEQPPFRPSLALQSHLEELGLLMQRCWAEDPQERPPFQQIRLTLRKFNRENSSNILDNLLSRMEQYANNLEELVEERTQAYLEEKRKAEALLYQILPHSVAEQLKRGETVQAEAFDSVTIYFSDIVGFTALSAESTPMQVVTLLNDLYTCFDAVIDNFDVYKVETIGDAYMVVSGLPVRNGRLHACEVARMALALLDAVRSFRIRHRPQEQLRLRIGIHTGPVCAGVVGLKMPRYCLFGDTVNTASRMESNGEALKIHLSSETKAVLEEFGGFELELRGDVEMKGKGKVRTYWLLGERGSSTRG
Compound,Potency [1],Potency [2],Potency [3],Potency [4],Potency [5],"activity, negative = inhibition [1]"
O=C1[C@@H]2[C@H]3[C@H](O)[C@H](O)CC(=NOC[C@@H](O)COCc4ccco4)[C@H]3CC[C@H]2C(=O)N1C[C@@H]1CCCO1,inactive,inactive,inactive,inactive,inactive,
C#CCN1C(=O)[C@]2(OCCC=C[C@H]2C)c2ccccc21,inactive,inactive,inactive,inactive,inactive,
COC(=O)CC1c2ccccc2C(Cc2ccc(OC)cc2)C(C)N1C(=O)OC (stereo not given),inactive,inactive,inactive,inactive,inactive,
COc1cc(C(NC(=O)C(F)(F)F)c2cc3ccccc3o2)cc(OC)c1OC (stereo not given),inactive,inactive,inactive,inactive,inactive,
COC[C@@H](OC(C)=O)[C@H]1OCc2ccccc2[C@@H]1C=Cc1ccccc1,inactive,inactive,inactive,inactive,inactive,
COC(=O)CCCC1=CC2=CC(=O)C(C)(OC(=O)c3cccs3)C(=O)C2=CN1CC(C)C (stereo not given),inactive,inactive,inactive,inactive,inactive,
CCOC(=O)N1C2=NC(C(=O)OC)=C(C(=O)OC)[C@@H]3N(Cc4ccccc4)c4ccccc4[C@]23C[C@H]1C(=O)OC,,inactive,inactive,inactive,inactive,-1.2% [at 1.12 µM]
C=CC[C@@H]1C=C[C@H](ON=C(C)CCN2CCCCc3nc(C)c(C)cc32)[C@H](CO)O1,inactive,inactive,inactive,inactive,inactive,
COC(=O)N[C@@H](c1ccc(Cl)cc1)C(C(C)=O)C(=O)OC (stereo not given in full),inactive,inactive,inactive,inactive,inactive,
COC(=O)CCCC1=CC2=CC(=O)C(C)(OC(=O)c3cccs3)C(=O)C2=CN1Cc1ccco1 (stereo not given),inactive,inactive,inactive,inactive,inactive,
CC(=O)OC[C@H]1O[C@H](CCON=C(C)CCN2CCCCc3nc(C)c(C)cc32)C=C[C@H]1OC(C)=O,inactive,inactive,inactive,inactive,inactive,
COC(=O)C1=C(C(=O)OC)[C@@H]2N(C)c3ccccc3[C@@]23C[C@@H](C(=O)OC)N(C(=O)Nc2cccc(C#N)c2)C3=N1,inactive,inactive,inactive,inactive,inactive,
CC1(C)O[C@H]2O[C@H]([C@H](O)CON=C3[C@H]4CCn5c(=O)n(-c6ccccc6)c(=O)n5[C@@H]4[C@H](O)[C@@H]4O[C@H]34)[C@H](O)[C@@H]2O1,inactive,inactive,inactive,inactive,inactive,
C=CCNC(=O)[C@H]1C=C(OC)C(=O)C[C@H](c2ccccc2)[C@H]1C,inactive,inactive,inactive,inactive,inactive,
COC(=O)N1[C@H]2CC[C@@]3(C)C=C(C)O[C@]1(C)C3c1ccccc12,inactive,inactive,inactive,inactive,inactive,
N#CCCCS(=O)(=O)c1nnnn1-c1ccccc1,inactive,inactive,inactive,inactive,inactive,
O=C1[C@H]2[C@@H]3[C@@H](O)[C@H](O)CC(=NOCc4ccccc4)[C@H]3CC[C@H]2C(=O)N1C1CCCCC1,inactive,inactive,inactive,inactive,inactive,
Cc1ccc(S(=O)(=O)OC[C@@H]2CN3[C@H](c4ccc(Br)cc4)[C@H](C)CC[C@H]3C(=O)O2)cc1,inactive,inactive,inactive,inactive,inactive,
COCCN1C(=O)N[C@@H](c2ccccc2)[C@H](C(C)=O)[C@H]1C,inactive,inactive,inactive,inactive,inactive,
COC(=O)C1=C(C(=O)OC)[C@@H]2N(Cc3ccccc3)c3ccccc3[C@@]23C[C@@H](C(=O)OC)N(C(=O)Nc2ccccc2F)C3=N1,inactive,inactive,inactive,inactive,3.35 µM (active),
COC(=O)c1nnc(N[C@@H](Cc2c[nH]c3ccccc23)C(=O)OC)nc1C(=O)OC,inactive,inactive,inactive,inactive,inactive,
CC1(OC(=O)CCc2ccccc2)C(=O)C=C2C=C(C3CC3)OC=C2C1=O (stereo not given),inactive,inactive,inactive,inactive,inactive,
CC(CCC(=O)OC[C@H]1O[C@H](C#Cc2ccccc2)C=C[C@H]1Oc1ccc(C)cc1)=NOC[C@@H](O)[C@H]1O[C@@H]2OC(C)(C)O[C@H]2[C@@H]1O,inactive,inactive,inactive,inactive,inactive,
CC1(OC(=O)C2CCCC2)C(=O)C=C2C=C3CCCCN3C=C2C1=O (stereo not given),,inactive,inactive,inactive,inactive,1.6% [at 1.12 µM]
COC(=O)[C@H](COC(C)(C)C)NC(=O)O[C@@H]1C(=O)c2ccc(OC)cc2O[C@H]1c1cccc(C(F)(F)F)c1,inactive,inactive,inactive,inactive,inactive,
COc1ccc2c(c1)O[C@@H](c1cccc(C(F)(F)F)c1)[C@H](OC(=O)Nc1ccc(OC(F)F)cc1)C2=O,inactive,inactive,inactive,inactive,inactive,
COc1ccc2c(c1)C(=O)[C@H](OC(=O)Nc1cc(OC)c(OC)c(OC)c1)[C@@H](c1ccc(OC)c(Br)c1)O2,inactive,inactive,inactive,inactive,inactive,

# Source: PubChem BioAssay (NCATS)
